Measurements taken from PubChem BioAssay (EPA / NIEHS).
Where “and” joins values, the source holds several entries; their conditions need not be identical. Equal entries are not always repeated. Results filed as inconclusive are left out. Some compounds were tested as several samples or in several runs, with calls that do not always agree. Calls of active or inactive are those of the source. The calls were made as follows: active = hit-call score of the fitted dose curve at least 0.9, where 1 is the maximum; inconclusive = response in the unintended direction; inactive = score below 0.9.

Target: rat CYP2D2, Cyp2d26 (gene 25053) (UniProt P10634)
Sequence (P10634 whole entry, looked up): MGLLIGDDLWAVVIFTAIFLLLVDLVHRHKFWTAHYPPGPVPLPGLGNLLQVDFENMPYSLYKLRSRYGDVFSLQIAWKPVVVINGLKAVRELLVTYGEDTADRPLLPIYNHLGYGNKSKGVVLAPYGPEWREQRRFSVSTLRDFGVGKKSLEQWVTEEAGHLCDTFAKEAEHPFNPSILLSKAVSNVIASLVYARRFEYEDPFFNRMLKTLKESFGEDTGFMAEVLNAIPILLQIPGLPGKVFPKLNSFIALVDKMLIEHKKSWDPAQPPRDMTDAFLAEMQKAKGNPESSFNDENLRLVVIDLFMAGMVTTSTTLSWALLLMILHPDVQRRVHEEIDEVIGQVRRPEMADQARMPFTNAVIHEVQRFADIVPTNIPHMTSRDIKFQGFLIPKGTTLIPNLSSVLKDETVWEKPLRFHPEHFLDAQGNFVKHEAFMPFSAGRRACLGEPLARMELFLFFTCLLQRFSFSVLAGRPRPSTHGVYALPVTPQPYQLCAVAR
Assay: NVS_ADME_rCYP2D2: NovaScreen (NVS) CYP450-related Enzyme Activity (ADME) Assay for rat CYP2D2 (AID 2283124)
Experimental: NVS_ADME_rCYP2D2 is a biochemical, single-readout assay that uses extracted gene-proteins in a cell-free assay. Measurements were taken 0.75 hour after chemical dosing in a 96-well plate.NVS_ADME_rCYP2D2 is one of one assay component(s) measured or calculated from the NVS_ADME_rCYP2D2 assay. It is designed to make measurements of enzyme activity, a form of enzyme reporter, as detected with fluorescence intensity signals by Fluorescence technology.Data from the assay component NVS_ADME_rCYP2D2 was analyzed into 1 assay endpoint. This assay endpoint, NVS_ADME_rCYP2D2, was analyzed in the positive analysis fitting direction relative to Acetonitrile as the negative control and baseline of activity. Using a type of enzyme reporter, loss-of-signal activity can be used to understand changes in the enzymatic activity as they relate to the gene Cyp2d2. Furthermore, this assay endpoint can be referred to as a primary readout, because this assay has produced multiple assay endpoints where this one serves a enzymatic activity function. To generalize the intended target to other relatable targets, this assay endpoint is annotated to the cyp intended target family, where the subfamily is xenobiotic metabolism.
Binding assays used specific radioligands (tritiated, iodinated) with non-radioactive competitive displacement ligands in agonist or antagonist protocols (as indicated) and various reference compounds and inhibitors to titrate specific binding to receptors and transporters. Most enzyme assays (CYPs, kinases, phosphatases, proteases, HDACs) used recombinant protein and specific substrates (fluorescence mostly, some colorimetric and radioactive) and inhibitors, followed by a biochemical separation of substrate and product. All assays for the biochemical HTS were initially run in duplicate at a single concentration (10 uM for CYP450 assays and 25 uM for all others). Assay-chemical combinations meeting a pre-defined threshold (e.g., 30% inhibition and other criteria defined below) were then run in singleton concentration-response format with maximum concentration of 20 uM for CYPs and 50 uM for all others. Each assay was run with positive and negative controls, and concurrent controls on every plate. The follow-up (secondary) screen tested active chemical-pairs in concentration series, as well as a few additional assays not tested in the primary screen, some selected negative inactives, and several cases re-run in the concentration series for confirmatory purposes.

Row | Structure (SMILES) | outcome | AC50
1 | COc1ccc(C(c2ccc(OC)cc2)C(Cl)(Cl)Cl)cc1 | inactive | –
2 | OC(c1ccc(Cl)cc1)(c1cncnc1)c1ccccc1Cl (configuration not stated) | – | 6.92 µM (active)
3 | CCOC(=O)C(Cl)Cc1cc(-n2nc(C)n(C(F)F)c2=O)c(F)cc1Cl (configuration not stated) | inactive | –
4 | CCCC1COC(Cn2cncn2)(c2ccc(Cl)cc2Cl)O1 (configuration not stated) | – | 7.44 µM (active) and 7.78 µM (active)
5 | COC(=O)C(C)Oc1ccc(Oc2ccc(Cl)cc2Cl)cc1 (configuration not stated) | inactive | 7.38 µM (active) and 10 µM (active)
6 | CC1COC(Cn2cncn2)(c2ccc(Oc3ccc(Cl)cc3)cc2Cl)O1 (configuration not stated) | – | 1.4 µM (active)
7 | CCOC(=O)CC(SP(=S)(OC)OC)C(=O)OCC (configuration not stated) | – | 6.28 µM (active)
8 | C#CCOS(=O)OC1CCCCC1Oc1ccc(C(C)(C)C)cc1 (configuration not stated) | – | 10 µM (active)
9 | CCOP(=S)(OCC)SCn1c(=O)oc2cc(Cl)ccc21 | – | 2.07 µM (active)
10 | Cc1ccc(-c2c(Cl)nc(C#N)n2S(=O)(=O)N(C)C)cc1 | – | 4.31 µM (active)
11 | CCCN(CCC)c1c([N+](=O)[O-])cc(S(N)(=O)=O)cc1[N+](=O)[O-] | – | 1.3 µM (active)
